# Source: publication PMC7862700, “An all-to-all approach to the identification of sequence-specific readers for epigenetic DNA modifications on cytosine”
# Columns and labels:
# Test in all cases: DAPPL (digital affinity profiling via proximity ligation, sequencing); 10 mM Tris-HCl pH 7.5, 50 mM NaCl, 1 mM DTT, 4% glycerol, room temperature, 30 min; GST-TFs on glutathione beads, 16-mer random dsDNA library, 0.1% formaldehyde crosslink after washing; high values mean tight binding
# FLI1 = target: T1, FLI1 (Homo sapiens, UniProt Q01543 1-452); details: protein: recombinant; tags: N-terminal GST; dsDNA, one strand shown
# T1 sequence: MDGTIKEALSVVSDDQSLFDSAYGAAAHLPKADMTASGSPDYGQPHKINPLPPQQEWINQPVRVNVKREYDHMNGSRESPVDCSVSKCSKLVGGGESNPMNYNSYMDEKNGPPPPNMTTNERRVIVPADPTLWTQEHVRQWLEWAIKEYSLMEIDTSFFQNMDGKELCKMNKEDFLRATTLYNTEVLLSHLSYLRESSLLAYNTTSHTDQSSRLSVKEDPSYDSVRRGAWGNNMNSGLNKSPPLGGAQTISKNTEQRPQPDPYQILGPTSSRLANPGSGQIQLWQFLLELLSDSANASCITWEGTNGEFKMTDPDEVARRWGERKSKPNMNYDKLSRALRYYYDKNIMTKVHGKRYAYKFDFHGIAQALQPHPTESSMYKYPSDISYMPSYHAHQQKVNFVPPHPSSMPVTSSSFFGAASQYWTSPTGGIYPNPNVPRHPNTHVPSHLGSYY
# In short: (§1)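 The binding signal reported is, for every hexamer, its read frequency for a factor over its read frequency for the tag-only sample. Reads came from pools of yeast-expressed, GST-fused human transcription factors on glutathione beads, barcoded with DNA and mixed with that sample, which were incubated with 200 nmole of a random double-stranded 16-mer DNA library in Tris/NaCl/DTT/glycerol buffer at room temperature for 30 min. After washing, the pools were crosslinked with 0.1% formaldehyde, proximity-ligated with BsaI/T4 ligase for 1 h at 37 °C, PCR-amplified and sequenced on an Illumina NextSeq500.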
# ELK1 = target: T2, ELK1 (Homo sapiens, UniProt P19419 1-428); details: protein: recombinant; tags: N-terminal GST; dsDNA, one strand shown
# T2 sequence: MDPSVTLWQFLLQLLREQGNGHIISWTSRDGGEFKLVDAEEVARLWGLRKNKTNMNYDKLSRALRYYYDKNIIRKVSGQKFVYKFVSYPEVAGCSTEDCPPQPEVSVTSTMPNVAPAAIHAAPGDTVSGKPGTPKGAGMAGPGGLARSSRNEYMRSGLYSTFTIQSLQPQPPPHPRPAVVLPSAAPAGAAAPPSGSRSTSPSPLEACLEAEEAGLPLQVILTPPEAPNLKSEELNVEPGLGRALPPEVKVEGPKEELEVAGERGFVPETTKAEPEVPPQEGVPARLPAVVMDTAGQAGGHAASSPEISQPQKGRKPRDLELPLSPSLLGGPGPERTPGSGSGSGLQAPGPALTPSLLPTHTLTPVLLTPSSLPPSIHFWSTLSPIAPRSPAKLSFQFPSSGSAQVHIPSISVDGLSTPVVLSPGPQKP
# In short: as §1
# GABPA = target: T3, GABPA (Homo sapiens, UniProt Q06546 1-454); details: protein: recombinant; tags: N-terminal GST; dsDNA, one strand shown
# T3 sequence: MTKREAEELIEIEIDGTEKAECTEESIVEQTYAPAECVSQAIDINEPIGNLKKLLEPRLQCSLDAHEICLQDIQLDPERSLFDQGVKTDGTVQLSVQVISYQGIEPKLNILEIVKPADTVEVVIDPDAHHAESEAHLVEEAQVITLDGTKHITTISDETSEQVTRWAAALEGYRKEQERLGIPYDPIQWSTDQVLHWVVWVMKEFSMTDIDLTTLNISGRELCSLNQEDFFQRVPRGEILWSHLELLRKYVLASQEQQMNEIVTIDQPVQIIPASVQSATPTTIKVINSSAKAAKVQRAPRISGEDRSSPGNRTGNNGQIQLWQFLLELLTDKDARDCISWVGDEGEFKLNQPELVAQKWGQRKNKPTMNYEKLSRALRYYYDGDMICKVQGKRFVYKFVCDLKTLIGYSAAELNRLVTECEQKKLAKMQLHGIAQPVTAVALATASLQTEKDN
# In short: as §1
# ERG = target: T4, ERG (Homo sapiens, UniProt P11308 1-479); details: protein: recombinant; tags: N-terminal GST; dsDNA, one strand shown
# T4 sequence: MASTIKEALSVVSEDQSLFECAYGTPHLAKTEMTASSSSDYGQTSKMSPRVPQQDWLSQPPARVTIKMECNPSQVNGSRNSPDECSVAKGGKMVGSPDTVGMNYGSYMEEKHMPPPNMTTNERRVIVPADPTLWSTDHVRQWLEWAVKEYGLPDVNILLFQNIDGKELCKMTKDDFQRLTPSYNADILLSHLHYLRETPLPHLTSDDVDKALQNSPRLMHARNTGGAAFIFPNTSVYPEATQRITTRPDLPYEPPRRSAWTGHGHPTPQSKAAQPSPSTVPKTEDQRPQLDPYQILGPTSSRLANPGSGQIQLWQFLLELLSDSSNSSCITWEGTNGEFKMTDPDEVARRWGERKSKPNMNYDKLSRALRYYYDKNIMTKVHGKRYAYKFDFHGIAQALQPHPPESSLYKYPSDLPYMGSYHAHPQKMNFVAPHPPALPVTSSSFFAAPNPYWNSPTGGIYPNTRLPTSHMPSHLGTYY
# In short: as §1
# ELF1 = ELF1 (Homo sapiens, UniProt P32519 1-619); details: protein: recombinant; tags: N-terminal GST; dsDNA, one strand shown
# In short: as §1
# EHF = target: T5, EHF (Homo sapiens, UniProt Q9NZC4 1-300); details: protein: recombinant; tags: N-terminal GST; dsDNA, one strand shown
# T5 sequence: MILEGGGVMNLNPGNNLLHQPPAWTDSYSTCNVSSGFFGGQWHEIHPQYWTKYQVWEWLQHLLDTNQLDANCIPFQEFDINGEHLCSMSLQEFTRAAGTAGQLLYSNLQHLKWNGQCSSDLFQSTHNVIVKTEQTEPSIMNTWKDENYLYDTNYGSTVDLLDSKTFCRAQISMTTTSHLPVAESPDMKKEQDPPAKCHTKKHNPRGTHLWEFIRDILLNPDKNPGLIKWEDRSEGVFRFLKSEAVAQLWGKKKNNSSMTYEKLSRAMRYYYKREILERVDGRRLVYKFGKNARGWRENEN
# In short: as §1
# SPI1 = SPI1 (Homo sapiens, UniProt P17947 1-270); details: protein: recombinant; tags: N-terminal GST; dsDNA, one strand shown
# In short: as §1
# SPIB = SPIB (Homo sapiens, UniProt Q01892 1-262); details: protein: recombinant; tags: N-terminal GST; dsDNA, one strand shown
# In short: as §1
# ELK3 = target: T6, ELK3 (Homo sapiens, UniProt P41970 1-407); details: protein: recombinant; tags: N-terminal GST; dsDNA, one strand shown
# T6 sequence: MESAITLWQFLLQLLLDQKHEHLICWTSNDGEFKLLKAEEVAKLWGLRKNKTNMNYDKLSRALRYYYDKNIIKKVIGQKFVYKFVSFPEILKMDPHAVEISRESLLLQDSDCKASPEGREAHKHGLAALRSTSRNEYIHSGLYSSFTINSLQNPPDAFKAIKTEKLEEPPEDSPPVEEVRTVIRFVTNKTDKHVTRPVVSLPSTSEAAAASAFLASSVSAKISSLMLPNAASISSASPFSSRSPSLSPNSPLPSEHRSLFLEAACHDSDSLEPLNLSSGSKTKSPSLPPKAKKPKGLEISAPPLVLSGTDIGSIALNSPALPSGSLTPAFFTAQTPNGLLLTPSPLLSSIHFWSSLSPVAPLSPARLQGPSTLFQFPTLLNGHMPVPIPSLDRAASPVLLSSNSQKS
# In short: as §1
# FEV = target: T7, FEV (Homo sapiens, UniProt Q99581 1-238); details: protein: recombinant; tags: N-terminal GST; dsDNA, one strand shown
# T7 sequence: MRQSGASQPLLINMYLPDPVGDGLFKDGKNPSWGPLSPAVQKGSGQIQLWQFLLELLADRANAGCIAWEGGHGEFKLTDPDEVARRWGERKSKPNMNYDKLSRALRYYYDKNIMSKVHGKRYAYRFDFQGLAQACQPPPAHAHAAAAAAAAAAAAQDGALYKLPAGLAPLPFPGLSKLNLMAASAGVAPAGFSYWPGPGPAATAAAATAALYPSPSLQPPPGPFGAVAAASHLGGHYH
# In short: as §1
# ETV5 = ETV5 (Homo sapiens, UniProt P41161 1-510); details: protein: recombinant; tags: N-terminal GST; dsDNA, one strand shown
# In short: as §1
# HSF1 = HSF1 (Homo sapiens, UniProt Q00613 1-529); details: protein: recombinant; tags: N-terminal GST; chain copies: 3; dsDNA, one strand shown
# In short: as §1
# SPIC = target: T8, SPIC (Homo sapiens, UniProt Q8N5J4 1-248); details: protein: recombinant; tags: N-terminal GST; dsDNA, one strand shown
# T8 sequence: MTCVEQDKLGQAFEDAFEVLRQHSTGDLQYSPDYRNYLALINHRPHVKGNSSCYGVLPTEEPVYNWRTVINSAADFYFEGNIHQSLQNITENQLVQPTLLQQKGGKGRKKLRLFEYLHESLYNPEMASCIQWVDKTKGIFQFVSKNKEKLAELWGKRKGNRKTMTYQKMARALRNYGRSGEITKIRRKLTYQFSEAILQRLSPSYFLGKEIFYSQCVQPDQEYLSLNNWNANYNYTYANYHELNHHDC
# In short: as §1
# ELF4 = ELF4 (Homo sapiens, UniProt Q99607 1-663); details: protein: recombinant; tags: N-terminal GST; dsDNA, one strand shown
# In short: as §1
# ELK4 = target: T9, ELK4 (Homo sapiens, UniProt P28324-2 1-405); details: protein: recombinant; tags: N-terminal GST; dsDNA, one strand shown
# T9 sequence: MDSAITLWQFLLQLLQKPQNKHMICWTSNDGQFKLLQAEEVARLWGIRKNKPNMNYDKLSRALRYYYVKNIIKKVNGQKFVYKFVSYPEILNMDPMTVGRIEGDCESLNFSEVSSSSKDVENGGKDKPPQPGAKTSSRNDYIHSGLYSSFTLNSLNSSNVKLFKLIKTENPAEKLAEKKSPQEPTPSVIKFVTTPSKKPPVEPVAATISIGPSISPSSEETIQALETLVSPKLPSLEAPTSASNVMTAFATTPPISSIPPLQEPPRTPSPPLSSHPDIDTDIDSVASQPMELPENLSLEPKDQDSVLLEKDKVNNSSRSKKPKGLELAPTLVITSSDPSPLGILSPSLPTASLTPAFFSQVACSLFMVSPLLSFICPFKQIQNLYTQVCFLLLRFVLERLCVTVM
# In short: as §1
# ETV2 = target: T10, ETV2 (Homo sapiens, UniProt O00321 1-342); details: protein: recombinant; tags: N-terminal GST; dsDNA, one strand shown
# T10 sequence: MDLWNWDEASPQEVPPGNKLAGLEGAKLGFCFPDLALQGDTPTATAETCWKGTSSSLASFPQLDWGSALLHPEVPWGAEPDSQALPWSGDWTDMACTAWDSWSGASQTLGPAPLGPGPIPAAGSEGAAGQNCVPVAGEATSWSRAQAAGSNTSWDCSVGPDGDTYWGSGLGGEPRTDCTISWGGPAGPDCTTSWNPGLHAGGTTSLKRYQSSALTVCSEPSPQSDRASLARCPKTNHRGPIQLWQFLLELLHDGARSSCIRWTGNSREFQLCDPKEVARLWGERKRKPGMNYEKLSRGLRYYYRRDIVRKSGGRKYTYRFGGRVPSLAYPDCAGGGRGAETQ
# In short: as §1
# ELF3 = target: T11, ELF3 (Homo sapiens, UniProt P78545 1-371); details: protein: recombinant; tags: N-terminal GST; dsDNA, one strand shown
# T11 sequence: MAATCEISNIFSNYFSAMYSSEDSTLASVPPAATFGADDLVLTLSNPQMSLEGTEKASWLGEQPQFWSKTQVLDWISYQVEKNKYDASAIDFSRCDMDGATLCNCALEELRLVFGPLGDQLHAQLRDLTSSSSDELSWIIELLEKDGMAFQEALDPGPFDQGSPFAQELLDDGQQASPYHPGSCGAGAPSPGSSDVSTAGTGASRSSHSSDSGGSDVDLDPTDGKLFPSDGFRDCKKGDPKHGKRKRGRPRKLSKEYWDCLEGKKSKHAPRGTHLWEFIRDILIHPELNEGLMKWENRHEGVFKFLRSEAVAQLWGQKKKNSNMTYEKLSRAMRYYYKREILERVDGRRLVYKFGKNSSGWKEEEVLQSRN
# In short: as §1
# CRX = CRX (Homo sapiens, UniProt O43186 1-299); details: protein: recombinant; tags: N-terminal GST; dsDNA, one strand shown
# In short: as §1
# ETV1 = ETV1 (Homo sapiens, UniProt P50549 1-477); details: protein: recombinant; tags: N-terminal GST; dsDNA, one strand shown
# In short: as §1
# ELF1, sequence (P32519 whole entry): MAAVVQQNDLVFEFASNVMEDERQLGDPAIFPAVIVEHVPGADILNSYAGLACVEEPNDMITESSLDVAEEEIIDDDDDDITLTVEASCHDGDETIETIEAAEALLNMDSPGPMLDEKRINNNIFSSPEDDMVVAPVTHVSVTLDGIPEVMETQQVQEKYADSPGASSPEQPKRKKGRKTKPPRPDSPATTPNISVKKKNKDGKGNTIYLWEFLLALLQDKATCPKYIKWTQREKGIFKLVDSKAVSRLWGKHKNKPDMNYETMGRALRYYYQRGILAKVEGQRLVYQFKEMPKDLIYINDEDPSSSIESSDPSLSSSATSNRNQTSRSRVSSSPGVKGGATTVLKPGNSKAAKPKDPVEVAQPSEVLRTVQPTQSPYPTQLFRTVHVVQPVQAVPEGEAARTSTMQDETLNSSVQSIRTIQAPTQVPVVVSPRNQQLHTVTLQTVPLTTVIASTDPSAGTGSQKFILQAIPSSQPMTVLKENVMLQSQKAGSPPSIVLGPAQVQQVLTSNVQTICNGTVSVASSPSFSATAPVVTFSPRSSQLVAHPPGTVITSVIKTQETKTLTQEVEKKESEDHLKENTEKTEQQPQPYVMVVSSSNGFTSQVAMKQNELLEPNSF
# ETV1, sequence (P50549 whole entry): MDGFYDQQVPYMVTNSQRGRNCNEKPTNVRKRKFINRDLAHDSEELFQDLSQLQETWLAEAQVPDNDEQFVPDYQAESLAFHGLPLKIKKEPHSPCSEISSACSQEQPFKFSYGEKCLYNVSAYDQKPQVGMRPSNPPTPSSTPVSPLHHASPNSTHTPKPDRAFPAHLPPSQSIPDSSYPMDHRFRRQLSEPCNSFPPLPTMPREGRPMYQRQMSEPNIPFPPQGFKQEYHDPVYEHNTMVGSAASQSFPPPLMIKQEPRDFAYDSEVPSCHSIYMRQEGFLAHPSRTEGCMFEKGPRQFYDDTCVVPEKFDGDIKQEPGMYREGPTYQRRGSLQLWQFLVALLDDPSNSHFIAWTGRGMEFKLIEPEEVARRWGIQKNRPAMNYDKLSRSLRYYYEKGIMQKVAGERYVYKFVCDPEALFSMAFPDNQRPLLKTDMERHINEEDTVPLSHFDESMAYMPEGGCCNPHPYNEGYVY
# ETV5, sequence (P41161 whole entry): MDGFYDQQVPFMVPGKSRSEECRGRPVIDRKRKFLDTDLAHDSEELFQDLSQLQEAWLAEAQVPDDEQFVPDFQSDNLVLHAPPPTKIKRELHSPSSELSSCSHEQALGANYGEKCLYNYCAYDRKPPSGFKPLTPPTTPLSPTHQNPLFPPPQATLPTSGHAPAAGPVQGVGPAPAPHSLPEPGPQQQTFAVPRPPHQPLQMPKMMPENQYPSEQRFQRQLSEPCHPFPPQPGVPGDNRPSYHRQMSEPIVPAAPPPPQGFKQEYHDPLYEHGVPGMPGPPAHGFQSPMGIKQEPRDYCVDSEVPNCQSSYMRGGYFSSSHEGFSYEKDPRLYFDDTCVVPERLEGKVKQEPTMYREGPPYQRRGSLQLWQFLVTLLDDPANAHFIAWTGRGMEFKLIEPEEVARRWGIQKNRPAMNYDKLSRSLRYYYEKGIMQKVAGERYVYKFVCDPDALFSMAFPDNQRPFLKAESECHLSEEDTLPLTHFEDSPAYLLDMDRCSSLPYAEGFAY
# CRX, sequence (O43186 whole entry): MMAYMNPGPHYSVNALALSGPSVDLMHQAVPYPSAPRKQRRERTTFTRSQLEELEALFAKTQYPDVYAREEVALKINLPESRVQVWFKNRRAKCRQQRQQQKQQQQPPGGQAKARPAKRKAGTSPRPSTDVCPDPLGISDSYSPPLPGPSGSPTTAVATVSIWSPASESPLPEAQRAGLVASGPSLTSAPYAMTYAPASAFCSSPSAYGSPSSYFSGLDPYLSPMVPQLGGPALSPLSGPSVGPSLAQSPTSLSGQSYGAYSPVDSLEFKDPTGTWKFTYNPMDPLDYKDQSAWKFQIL
# HSF1, sequence (Q00613 whole entry): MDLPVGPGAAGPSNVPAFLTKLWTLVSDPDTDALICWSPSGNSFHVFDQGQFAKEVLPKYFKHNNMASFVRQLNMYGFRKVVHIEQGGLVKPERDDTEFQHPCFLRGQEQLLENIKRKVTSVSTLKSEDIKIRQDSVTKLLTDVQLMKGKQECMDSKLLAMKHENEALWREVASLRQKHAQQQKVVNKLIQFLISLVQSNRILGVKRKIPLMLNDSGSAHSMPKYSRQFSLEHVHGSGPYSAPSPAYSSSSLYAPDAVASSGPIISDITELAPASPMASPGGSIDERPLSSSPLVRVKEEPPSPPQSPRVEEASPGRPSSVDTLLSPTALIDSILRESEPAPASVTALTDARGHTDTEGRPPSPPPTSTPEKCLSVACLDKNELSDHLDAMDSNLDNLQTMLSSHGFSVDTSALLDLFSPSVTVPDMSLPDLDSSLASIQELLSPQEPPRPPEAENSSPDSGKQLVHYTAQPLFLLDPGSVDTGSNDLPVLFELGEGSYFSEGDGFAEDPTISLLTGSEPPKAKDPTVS
# ELF4, sequence (Q99607 whole entry): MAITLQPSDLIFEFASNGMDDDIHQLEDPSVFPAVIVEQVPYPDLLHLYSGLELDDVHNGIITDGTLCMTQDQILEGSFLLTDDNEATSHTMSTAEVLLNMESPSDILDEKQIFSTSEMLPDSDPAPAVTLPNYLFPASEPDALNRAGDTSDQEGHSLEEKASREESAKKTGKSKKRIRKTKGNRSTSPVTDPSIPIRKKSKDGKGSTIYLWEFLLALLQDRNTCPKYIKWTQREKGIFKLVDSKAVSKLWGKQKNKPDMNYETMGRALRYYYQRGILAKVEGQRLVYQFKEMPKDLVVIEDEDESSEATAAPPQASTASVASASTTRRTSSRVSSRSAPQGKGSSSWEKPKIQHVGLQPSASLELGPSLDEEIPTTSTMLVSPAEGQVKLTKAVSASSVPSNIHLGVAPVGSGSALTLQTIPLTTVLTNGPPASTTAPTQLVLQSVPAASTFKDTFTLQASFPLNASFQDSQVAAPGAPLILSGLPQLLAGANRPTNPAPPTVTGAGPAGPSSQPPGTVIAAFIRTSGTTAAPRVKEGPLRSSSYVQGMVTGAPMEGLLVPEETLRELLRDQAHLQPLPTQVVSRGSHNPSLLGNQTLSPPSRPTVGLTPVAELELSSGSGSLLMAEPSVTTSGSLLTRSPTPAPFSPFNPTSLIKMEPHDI
# SPIB, sequence (Q01892 whole entry): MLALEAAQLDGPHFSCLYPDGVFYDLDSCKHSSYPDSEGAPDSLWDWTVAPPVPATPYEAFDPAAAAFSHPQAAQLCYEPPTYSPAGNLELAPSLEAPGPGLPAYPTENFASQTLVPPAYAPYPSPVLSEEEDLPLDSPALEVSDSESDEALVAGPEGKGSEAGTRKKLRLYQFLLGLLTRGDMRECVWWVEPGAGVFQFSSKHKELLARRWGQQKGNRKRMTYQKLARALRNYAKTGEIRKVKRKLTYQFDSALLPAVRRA
sequence,measurement,setting,value
TAATTC,binding signal,FLI1,"1.5 fold enrichment (6-mer frequency, TF over GST control)"
same,binding signal,ELK1,"1.36 fold enrichment (6-mer frequency, TF over GST control)"
same,binding signal,GABPA,"1.48 fold enrichment (6-mer frequency, TF over GST control)"
same,binding signal,ERG,"1.48 fold enrichment (6-mer frequency, TF over GST control)"
same,binding signal,ELF1,"1.48 fold enrichment (6-mer frequency, TF over GST control)"
same,binding signal,EHF,"1.37 fold enrichment (6-mer frequency, TF over GST control)"
same,binding signal,SPI1,"1.33 fold enrichment (6-mer frequency, TF over GST control)"
same,binding signal,SPIB,"1.51 fold enrichment (6-mer frequency, TF over GST control)"
same,binding signal,ELK3,"1.58 fold enrichment (6-mer frequency, TF over GST control)"
same,binding signal,FEV,"1.36 fold enrichment (6-mer frequency, TF over GST control)"
same,binding signal,ETV5,"1.44 fold enrichment (6-mer frequency, TF over GST control)"
same,binding signal,HSF1,"2.33 fold enrichment (6-mer frequency, TF over GST control)"
same,binding signal,SPIC,"1.44 fold enrichment (6-mer frequency, TF over GST control)"
same,binding signal,ELF4,"1.48 fold enrichment (6-mer frequency, TF over GST control)"
same,binding signal,ELK4,"1.3 fold enrichment (6-mer frequency, TF over GST control)"
same,binding signal,ETV2,"1.51 fold enrichment (6-mer frequency, TF over GST control)"
same,binding signal,ELF3,"1.29 fold enrichment (6-mer frequency, TF over GST control)"
same,binding signal,CRX,"3.05 fold enrichment (6-mer frequency, TF over GST control)"
same,binding signal,ETV1,"1.4 fold enrichment (6-mer frequency, TF over GST control)"
